Screen size: about 340,000 compounds; about 2,800 (0.82%) were called active.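 The calls were made as follows: active = B-score under library mean minus 4 SD, starting fluorescence ratio at most library mean plus 5 SD; inactive = the rest.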 For the sample, actives were picked, then their nearest neighbours and some compounds at random.
molecular target: Potassium channel subfamily K member 3 (Homo sapiens) (UniProt O14649); assay: blockers of TASK1 two-pore potassium channel – CHO cells, FluxOR thallium flux, B-score, primary screen (AID 602410); conditions: CHO-KCNK3 thallium flux, FluxOR fluorescence, at 10 µM; stronger effect = lower value;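 as to B-score: more negative B-score means stronger inhibition of thallium flux through KCNK3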
Sequence (O14649 whole entry, looked up): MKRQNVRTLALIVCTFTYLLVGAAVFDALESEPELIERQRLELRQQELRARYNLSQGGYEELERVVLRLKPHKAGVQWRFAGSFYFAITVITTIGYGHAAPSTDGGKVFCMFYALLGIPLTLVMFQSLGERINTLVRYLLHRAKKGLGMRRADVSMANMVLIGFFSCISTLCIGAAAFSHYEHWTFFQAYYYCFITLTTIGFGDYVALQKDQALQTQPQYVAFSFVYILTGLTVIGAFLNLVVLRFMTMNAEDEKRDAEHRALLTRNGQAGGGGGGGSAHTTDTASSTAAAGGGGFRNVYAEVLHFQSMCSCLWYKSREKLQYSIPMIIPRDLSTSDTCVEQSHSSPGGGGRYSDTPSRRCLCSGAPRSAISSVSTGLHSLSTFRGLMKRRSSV

Compound | B-score
O=C(COc1ccc2c(C(F)(F)F)cc(=O)oc2c1)Nc1ccc2c(c1)OCCO2 | inactive
CCN(CC(=O)Nc1cc(Cl)ccc1C)C(=O)Cn1c(=O)cnc2ccccc21 | inactive
Cc1cc(C=O)c(C)n1-c1ccc(NC2CCCCC2)c([N+](=O)[O-])c1 | -13.4 (active)
COc1cc(NC(=O)c2ccccc2NS(=O)(=O)c2ccc(Cl)s2)cc(OC)c1 | -9.84 (active)
NC(=S)Nc1c(Cl)cccc1Cl | inactive
CC(CC(=O)O)CC(=O)NNC(=O)c1cccc(Br)c1 (centres undefined) | inactive
COc1cccc(NC(=O)C(Sc2nc3ccccc3c(=O)n2CC(C)C)c2ccccc2)c1 (centres undefined) | inactive
COc1ccc(NC(=O)CN(C)C(=O)/C=C/c2cn(Cc3ccccc3)nc2-c2cccnc2)cc1 | inactive
COC(=O)C1=C(C)N(C(C)c2ccccc2)C(=O)/C1=C\c1ccco1 (centres undefined) | -9.57 (active)
CN1CCN(C(=O)/C(=C\c2cccs2)NC(=O)c2cccs2)CC1 | inactive
Cc1occc(=O)c1OCc1ccc(F)cc1 | inactive
O=C(N/N=C/c1ccoc1)c1ccc(Cl)cc1Cl | inactive
COCCNc1cc(-c2ccccc2)nc2cc(-c3cccc(F)c3)nn12 | -8.74 (active)
O=C(Nc1cc(=O)[nH]c2ncnn12)c1ccccc1Cl | inactive
Cc1cccc2cc3c(N)c(C(=O)N4CCCc5ccccc54)sc3nc12 | inactive
CC(=O)NCCC(=O)Nc1cc(S(=O)(=O)N2CCCCC2)ccc1Oc1cccc(C)c1 | inactive
C#CCOCCOCCOCCNc1nc(N2CCN(C(=O)C(Cc3ccc(O)cc3)n3cc(C(N)CC(C)C)nn3)CC2)nc(N2CCN(C(=O)C(Cc3ccc(O)cc3)n3cc(C(N)C(C)CC)nn3)CC2)n1 (centres undefined) | inactive
Clc1cccc(-c2nc(NCC3CCCO3)c3ccccc3n2)c1 (centres undefined) | -10.2 (active)
O=C(NCC(=O)N1CCCCCCC1)c1ccccc1Cl | inactive
CCC1CCCCN1C(=S)Nc1ccc(C(C)=O)cc1 (centres undefined) | inactive
NS(=O)(=O)c1ccc(N2C(=O)C3C4CC(C(Br)C4Br)C3C2=O)cc1 (centres undefined) | inactive
COc1cc(C)c(Cl)cc1S(=O)(=O)n1ccnc1 | inactive
Cc1cc(C)cc(C(=O)NCCN2CCOCC2)c1 | inactive
CC(C)[C@H](NC(=O)Nc1ccc(S(N)(=O)=O)cc1)C(=O)O | inactive
CCCCn1c(N)c(N(CCOC)C(=O)c2cccc(S(=O)(=O)N3CCCCC3)c2)c(=O)[nH]c1=O | inactive
COCC(=O)Nc1cc(C(=O)OC)cc(C(=O)OC)c1 | inactive
OC(CN=c1sc2ccccc2n1CC(O)COc1ccccc1)COc1ccccc1 (centres undefined) | -12.6 (active)
N/C(=N\OC(=O)Cc1ccc([N+](=O)[O-])cc1)c1ccccn1 | inactive
COc1cc(NC(=O)c2cccs2)ccc1NC(=O)c1ccccc1Cl | inactive

From PubChem BioAssay AID602410 (Johns Hopkins Ion Channel Center, 2012)
